A selection: hits, their analogues and other compounds. The true share with any hit is near 2.4%.
AmpC det inh: AmpC beta-lactamase inhibition, detergent assay; 0.09% of 71,000 active; Potency, µM (doses to about 28.7 µM), for the others: at the highest dose activity change, negative = inhibition; P00811; purified AmpC, nitrocefin hydrolysis with detergent; AID 584; active = well fitted curve in the direction sought with a large enough effect; inconclusive = small, poorly fitted or top-dose-only effect; note: % is set by controls: 0 for no effect and ±100 for the full control effect
Target sequence (P00811 whole entry, looked up): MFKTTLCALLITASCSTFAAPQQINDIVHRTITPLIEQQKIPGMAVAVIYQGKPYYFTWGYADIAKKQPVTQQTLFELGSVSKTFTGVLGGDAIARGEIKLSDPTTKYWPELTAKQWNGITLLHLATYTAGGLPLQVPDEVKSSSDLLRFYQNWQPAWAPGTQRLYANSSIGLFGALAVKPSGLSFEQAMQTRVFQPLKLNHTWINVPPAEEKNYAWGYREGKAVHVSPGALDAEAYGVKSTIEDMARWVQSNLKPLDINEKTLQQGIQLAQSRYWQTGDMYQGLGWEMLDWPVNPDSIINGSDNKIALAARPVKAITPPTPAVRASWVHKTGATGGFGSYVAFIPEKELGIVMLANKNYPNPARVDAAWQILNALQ
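E. coli AmpC (5.3 nM) in 20 mM phosphate pH 7.0 with 0.01% Triton X-100, preincubated 15 min RT with compound; nitrocefin (2 uL of 800 uM stock) hydrolysis followed by 480 nm absorbance every 20 s over 4 min.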
SmPrx2 inh: inhibitors of Schistosoma mansoni peroxiredoxin 2 | S. mansoni Prx2 activity coupled to TGR/GSH (TGR is thioredoxin glutathione reductase), NADPH fluorescence loss, qHTS | Potency, µM | 0.07% of 65,000 active
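Purified S. mansoni TGR and Prx2 in pH 7.4 phosphate buffer with EDTA and Tween-20 were preincubated with compounds for 15 min. Further NADPH/GSH was added, then a 2.5 mM H2O2 aliquot initiated turnover, followed kinetically by NADPH fluorescence.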
AmpC nodet inh: inhibitors of E. coli AmpC beta-lactamase without detergent; 1.8% of 71,000 active; AmpC nitrocefin hydrolysis, absorbance 480 nm, no detergent; Potency, µM (titrated, usually from 28.7 µM), for inactives: top-dose activity change, negative = inhibition; P00811; note: % of control where 0% means no effect
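AmpC in 20 mM phosphate buffer pH 7.0 was preincubated 15 min at room temperature with compounds. Nitrocefin (800 uM stock) was then added and hydrolysis followed at 480 nm every 20 s for 4 min.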
Anthrax LT inh: inhibitors of anthrax lethal toxin internalization; Cells, anthrax lethal toxin internalization, FRET ratio (460/530); Potency, µM (top dose mostly 40 µM), for the others: at the top dose activity change, negative = inhibition, usual class: inhibitors; 0.67% of 70,000 active; AID 912; note: % is set by controls: 0 for no effect and ±100 for the full control effect; nearly all actives have a fitted effect of over 50% in size
* = called active by the depositor; i = inactive; u = inconclusive; x = no result given; [ ] = dose if it differs, or a comment. Unless noted, calls come from the whole dose curve. Potency is the fitted concentration of half-maximal effect.

SMILES | AmpC det inh | SmPrx2 inh | AmpC nodet inh | Anthrax LT inh
O=c1c[n+](CCCC[n+]2cc(=O)o[nH]2)[nH]o1 | -2.5%[5.75 µM] | >57 | 1.9%[5.75 µM] | -1.8%[8 µM]
O=C(c1ccc(F)cc1)C(CN1CCOCC1)c1ccccc1 (configuration not stated) | -3.9% | x | 42.3% | 12.6µM*
S=P(C1CCCCC1)(C1CCCCC1)[C@H](c1cccnc1)N1CCCC1 | -2.6%[5.75 µM] | >57 | 2.0%[5.75 µM] | 0.4%[8 µM]
O=C(NCCN1CCOCC1)N1CCOCC1 | 1.5% | >57 | -16.9% | -1.0%
CCOC(=O)N1CCN(c2c(NCCCN(C)c3ccccc3)c(=O)c2=O)CC1 | 12.0% | >57 | 3.98µM*[single pt active] | -0.6%
O=C(CSc1nnc(-c2ccc(Cl)cc2)o1)N1CCN(c2ccccc2)CC1 | -3.4% | >57 | 10µM*[single pt active] | 0.4%
Cc1c(NC(=O)NCCN2C(=O)C3C4C=CC(C4)C3C2=O)c(=O)n(-c2ccccc2)n1C (configuration not stated) | 15.7% | >57 | 3.98µM*[single pt active] | 3.2%
Cc1c(NC(=O)c2ccc(N3C(=O)C4C5C=CC(C5)C4C3=O)cc2)c(=O)n(-c2ccccc2)n1C (configuration not stated) | -3.3% | >57 | -0.2% | u
c1ccc(C(CN2CCOCC2)c2ccccc2)cc1 | -2.6% | >57 | 18.9% | 3.2%
O=CN1C[C@H]2C[C@@H](C1)c1cccc(=O)n1C2 | 3.0% | >57 | 4.9% | -10.6%
COc1cccc(CNC(=O)Nc2cccs2)c1 | -1.1% | >57 | 12.6µM* | u
CC(NC(=O)c1noc2c1CCCCC2)c1ccccc1 (configuration not stated) | 10.6% | >57 | 3.98µM*[single pt active] | 9.0%
CCOC(=O)N1CCN(c2c(NCCN(C)Cc3ccccc3)c(=O)c2=O)CC1 | 9.8% | >57 | 3.98µM*[single pt active] | -7.4%
O=C(CC1CCCCC1)N1CCN(c2ccccn2)CC1 | -2.8% | >57 | 16.7% | -2.5%
CCCN1CCN(CCCNC(=O)Cn2nc(-c3ccc(Cl)cc3)ccc2=O)CC1 | -2.3% | >57 | 2.6% | u
Clc1ccc(-c2nnc(SCc3nc(-c4ccccc4)no3)o2)cc1 | 11.2% | >57 | 3.98µM*[single pt active] | u
O=C1C2CC=CCC2C(=O)N1CC1CCCO1 (configuration not stated) | -1.6% | >57 | -10.6% | -12.5%
Cc1ccc2nc(N/N=C\c3cccc(C)n3)cc(C)c2c1 | -2.8%[5.75 µM] | >57 | 23.6%[5.75 µM] | -20.1%[8 µM]
COc1ccc([C@@H]2CC(=O)c3c(O)cc(O[C@@H]4O[C@@H](CO[C@@H]5O[C@@H](C)[C@@H](O)[C@@H](O)[C@H]5O)[C@@H](O)[C@@H](O)[C@H]4O)cc3O2)cc1O | 1.1% | >57 | 6.6% | u
CCN(C(=O)c1cnc(N2CCN(c3ncccn3)CC2)c2ccccc12)c1cccc(Cl)c1 | -3.6% | >57 | 95.0% | 15.8µM*
O=C(NCCc1c[nH]c2ccccc12)c1ccc(S(=O)(=O)NCc2ccco2)cc1 | -3.8% | >57 | 15.8µM* | -28.1%
Cc1c(NC(=O)C(C)N2C(=O)C3C4C=CC(C4)C3C2=O)c(=O)n(-c2ccccc2)n1C (configuration not stated) | 8.1% | >57 | -7.5% | 2.8%
N[C@H](CS(=O)O)C(=O)O | 1.7% | >57 | 6.2% | -3.4%
CCOC(=O)N1CCN(c2c(NCC3CCN(Cc4cccc(C)c4)CC3)c(=O)c2=O)CC1 | 14.9% | >57 | 3.98µM*[single pt active] | 11.6%
O=C(CSc1nnc(-c2ccccc2O)o1)Oc1ccc(OCc2ccccc2)cc1 | -7.3% | >57 | 12.6µM*[single pt active] | -13.2%
SMILES | AmpC det inh | SmPrx2 inh | AmpC nodet inh | Anthrax LT inh
Cn1c(-c2cccc(Br)c2)cnc1NCc1cccnc1 | 9.0% | >57 | 12.1% | -9.9%
C[C@@]1(CO)[C@H](O)CC[C@]2(C)[C@@H]1CC[C@H]1C[C@H]3C[C@]12CC[C@]3(O)COC(=O)CN | -4.0%[5.75 µM] | >57 | 11.1%[5.75 µM] | 15.1%[8 µM]
CCCc1nnc(NC(=O)NCCN2C(=O)C3C4C=CC(C4)C3C2=O)s1 (configuration not stated) | 13.5% | >57 | 3.98µM*[single pt active] | 2.2%
CCOC(=O)CC(SP(=O)(OC)OC)C(=O)OCC (configuration not stated) | 22.2% | x | -0.3% | 26.3%
Cc1cnc(CNc2cc(-c3ccccc3CN(C)C)ncn2)cn1 | 6.4% | x | 11.5% | -9.3%
CC(C)=CCc1c2c(c3occ(-c4ccc(O)c(O)c4)c(=O)c3c1O)C=CC(C)(C)O2 | -2.9%[5.75 µM] | >57 | 3.98µM*[single pt active] | u
O=c1cc(-c2ccc(O)c(O)c2)oc2cc(O[C@@H]3O[C@@H](CO)[C@@H](O)[C@@H](O)[C@H]3O)cc(O)c12 | -1.4% | >25.6 | -10.5% | u
O=c1cc(-c2ccccc2)oc2cc(O[C@H]3O[C@H](CO)[C@@H](O)[C@H](O)[C@@H]3O)c(O)c(O)c12 | -1.0% | >57 | -3.4% | u
C[C@@]12CC[C@H]3[C@H](CCC4=CC(=O)CC[C@H]43)[C@H]1CC[C@H]2OC1(O)C(=O)c2ccccc2C1=O | -6.9%[5.75 µM] | i | 7.6%[5.75 µM] | -2.5%[8 µM]
O=C(CSc1nccc2ccccc12)N1CCN(c2ccccn2)CC1 | 9.7% | >57 | 16.6% | 5.01µM*
[O-][N+](CCO)(CCO)c1ncnc2nc[nH]c12 | -2.7%[5.75 µM] | >57 | -11.6%[5.75 µM] | -0.1%[8 µM]
Cc1ccc(CCNC(=O)CCNS(=O)(=O)c2ccc3c(c2)c(=O)n(C)c(=O)n3C)cc1 | 9.7% | >57 | 39.1% | 1.6%
COc1ccccc1NC(=O)Cn1c(=O)n2nc(C)nc2c2ccccc21 | 6.7% | >57 | 26.4% | -2.9%
O=C(CSc1nnc(COc2ccc(Cl)cc2)o1)N1CCN(c2ccccc2)CC1 | -1.4% | >57 | -11.1% | u
O=C(COc1ccc2ccccc2c1Br)N1CCN(c2ccccn2)CC1 | -0.3% | >57 | 64.3% | 12.6µM*
Cc1cccc(CCNC(=O)CN(C)S(=O)(=O)c2ccc3c(c2)c(=O)n(C)c(=O)n3C)c1 | 13.9% | >57 | 3.98µM*[single pt active] | -10.2%
[C-]#[N+]/C(C#N)=C\c1cc(C(C)(C)C)c(O)c(C(C)(C)C)c1 | x | x | x | 0.1µM*
COc1cccc(-c2cnc(NCc3cc(Cl)ccc3O)n2C)c1 | 8.1% | >57 | 12.6µM* | u
COC(=O)C1=C(C)NC(C)=C(C(=O)OC(C)C)[C@H]1c1cccc2nonc12 | -1.8%[12.8 µM] | >57 | 21.4%[12.8 µM] | 9.7%[3.58 µM]
N#CC(C#N)=NNc1ccc(OC(F)(F)F)cc1 | x | x | x | 0.501µM*
CCOC(=O)N1CCN(c2c(NCCN3CCN(Cc4ccccc4)CC3)c(=O)c2=O)CC1 | 11.6% | >57 | 3.98µM*[single pt active] | -9.7%
CCOC(=O)C1CCCN(c2c(NCCCN(C)Cc3ccccc3)c(=O)c2=O)C1 (configuration not stated) | -2.7% | >57 | -4.0% | -11.3%
CC(C)(C)c1cc(/C=C(\C#N)C(N)=S)cc(C(C)(C)C)c1O | -1.4% | >57 | -0.9% | 7.94µM*
O=C(Cc1coc2cc3c(cc12)CCC3)OCc1cc(=O)n2c(n1)sc1ccccc12 | -0.5% | >57 | 10µM* | -0.3%
Clc1cccc(N2CCN(Cc3nc(-c4ccccc4)no3)CC2)c1 | 13.0% | >57 | 3.98µM*[single pt active] | u
O=C(O)c1cc[c]([Hg][S]c2ncnc3nc[nH]c23)cc1 | -7.2%[5.75 µM] | 0.861* | -2.2%[5.75 µM] | -4.7%[8 µM]
O=C1C(Cl)=C(Cl)C(=O)C(Cl)=C1Cl | -24.2% | x | 12.6µM* | u
O=C(Nc1cc[c]([Sb](=[O])([OH])[OH])cc1)c1ccccc1 | -2.7%[5.75 µM] | >57 | 3.16µM*[single pt active] | -2.7%[8 µM]
